In the library only some 3.9% were active in any assay of this set; here they are far more common.
MITF act = increases MITF-driven TRPM1 promoter luciferase signal; SK-MEL-5 TRPM1-promoter luciferase, 24 h; % of positive control, neutral wells = 0; activation, % at 12.5 µM; actives 0.75% (n = 300,000);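 active = mean activation of at least 80% with every replicate also reaching 80%; inconclusive = mean reaches 80% but some replicate falls short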
esBAF inh = inhibitors of esBAF chromatin remodeling in mouse ES cells | Bmi1-luciferase knock-in reporter, 24 h; 100% = twice the neutral-well signal | reporter increase, % at 12.5 µM | actives 2% (n = 350,000) | AID 602393; in the data active = activation above about 40%; inconclusive = no clear call, values can overlap the other calls;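 note: a rise in the Bmi1 reporter signal indicates esBAF inhibition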
HSF1 inh = HSF1 inhibition | NIH3T3-HGL HSE-luciferase, MG132-induced, luminescence 8 h; hits give low values | activity change, negative = inhibition, % at 7.5 µM (by protocol) | actives 0.77% (n = 300,000) | AID 2098;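 active = more than half of replicate wells show activity change below -50%, luminescence cut by over half; inconclusive = some wells, but at most half, below -50%; inactive = no replicate well below -50%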;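 note: luciferase reports HSF-1 transcriptional activity via heat shock element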
Wnt bcat act = Wnt/beta-catenin pathway activation | Wnt/beta-catenin reporter cell assay, activator, plate reader | activation, % at 9.35 µM | actives 1.2% (n = 300,000) | AID 743398; in the data active = activation above about 30%, passing the limit was not always enough; inconclusive = no clear call, values can overlap the other calls
HSF1 activator = increases HSF-1 driven luciferase reporter signal; actives 1.7% (n = 300,000); activation, % at 9 µM; AID 504408; NIH3T3-HGL HSF-1 luciferase reporter, MG132, 8 h; 100% = twice DMSO control signal;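 active = mean replicate activation of at least 50% with a set share of replicates each reaching 50%; inconclusive = only one of those two conditions met; inactive = mean below 50% and too few replicates reaching it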
Numbers stand for hits; i = inactive; ? = inconclusive; nt = no result shown.

SMILES	MITF act	esBAF inh	HSF1 inh	Wnt bcat act	HSF1 activator
CCN1CCN(CCCNC(=O)c2ccc3c(Cl)c4c(nc3c2)CCCC4)CC1	i	i	i	i	96.7
CSc1ccccc1OCc1cc(C(=O)N(C)Cc2ccncn2)no1	117	nt	i	i	i
COc1ccc(-c2csc(Nc3ccc(C)cn3)n2)cc1OC	i	61	i	i	i
COc1ccccc1C(=O)NC1CCSc2ccccc21 (configuration not stated)	i	nt	i	i	63.2
NC(N)=NC(=S)Nc1ccc(Cl)cc1	i	47	i	i	i
Cc1cccc(C)c1NC(=O)c1nc(S(=O)(=O)Cc2ccccc2)ncc1Cl	i	i	i	i	596
C[C@H](CO)N1C[C@H](C)[C@@H](CN(C)C(=O)c2ccncc2)Oc2cc(C#CC3CC3)ccc2S1(=O)=O	nt	i	nt	nt	nt
CCN(C(=O)COC(=O)/C=C/c1cnc2ccccc2n1)c1ccccc1	i	nt	nt	i	nt
CCc1ccc(-c2csc3ncn(Cc4ccc(C(=O)O)cc4)c(=O)c23)cc1	i	nt	i	i	i
O=C(Nc1ccc2c(c1)CCC2)Nc1ccccc1Cl	i	79	i	51	i
CC(=O)Nc1ccc(C(=O)COC(=O)C2CC2C)c(F)c1 (configuration not stated)	107	i	nt	42	nt
Cc1cccc2c3nc4ccccc4nc3n(C)c12	i	41	i	i	i
CC(C)[C@H](C)NC(=O)N(C)C[C@H]1OCc2ccccc2-c2ccccc2C(=O)N([C@H](C)CO)C[C@@H]1C	nt	i	nt	nt	nt
CCOc1ccccc1NC(=O)Nc1cccc(NC(C)=O)c1	i	i	i	i	i
Cc1nc(-c2ccccc2)nc2[nH]c(C(C)C)cc(=O)c12	i	i	i	68	i
CC(/C=N/NC(=O)c1cccnc1)=C\c1ccccc1	i	i	i	35	i
Cc1oc2c(C)c(O)ccc2c(=O)c1-c1cnn(-c2ccccc2)c1	nt	nt	i	i	i
CC(=O)Nc1cc2oc3ccccc3c2cc1[N+](=O)[O-]	nt	?	nt	i	nt
COc1cc2c(cc1NC(=O)c1cccc(S(=O)(=O)N(C)C)c1)oc1ccccc12	i	nt	i	41	i
Cc1cccc(-n2cnc3cc(C(=O)N4CCCCC4)ccc32)c1	i	44	i	i	i
COCC(=O)N1C[C@H](C)[C@H](OC)CN(C)C(=O)c2cc(NS(C)(=O)=O)ccc2OC[C@@H]1C	nt	i	nt	nt	nt
CCCN1[C@@H]2c3cccc(=O)n3C[C@H]1[C@H](CO)[C@H]2C(=O)N1CCCCC1	nt	i	nt	nt	nt
CCOC(=O)c1c(-c2ccc(C)o2)csc1NC(=S)NC(=O)c1cccs1	i	i	i	i	i
C[C@@H]1CN([C@@H](C)CO)C(=O)c2cc(C#CC3CC3)cnc2O[C@H]1CN(C)C(=O)c1ccccc1	nt	i	nt	nt	nt
c1cc(-c2noc(CCC3CCCC3)n2)ccn1	i	nt	i	nt	i
SMILES	MITF act	esBAF inh	HSF1 inh	Wnt bcat act	HSF1 activator
COC(=O)C[C@H]1CC[C@@H]2[C@H](COc3ccc(NC(=O)c4cscn4)cc3C(=O)N2C)O1	nt	i	nt	nt	nt
COc1ccccc1N1CCN(/N=C\c2ccc(C)o2)CC1	i	nt	i	41.8	63.2
Cc1cc2nc(-c3ccccc3O)[nH]c2cc1C	i	i	nt	i	nt
C#CCOCCOCCOCCNc1nc(N2CCN(C(=O)CCCCCCCCCCNC(=O)[C@H](CO)n3cc(CCCSC)nn3)CC2)nc(N2CCN(C(=O)CCCCCCCCCCNC(=O)[C@H](CCCCN)n3cc(C[C@@H](C)CC)nn3)CC2)n1	nt	nt	-85	nt	i
COc1cccc(Nc2nc(N)nc(-c3oc4ccccc4c3C)n2)c1	i	50.6	i	nt	i
CC(C)Cc1cc(C(=O)NCc2cccnc2)no1	nt	i	i	i	i
CN(C)/N=C/C=C1\CCC/C(=C/c2cccs2)C1=O	i	i	i	52	76
Cc1ccccc1OCC(=O)O/N=C(\N)c1ccncc1	i	58	i	i	i
CCOC(=O)C1CCN(C(=O)/C=C/c2ccccc2)CC1	i	nt	i	44.9	i
CCC(=O)NC(=S)Nc1ccc(NC(=O)COc2ccc(Cl)c(C)c2)cc1	i	nt	i	i	79.2
CN(CC(=O)Nc1ccccc1Br)C(=O)c1ccc(COc2ccccc2)cc1	i	i	i	i	i
O=C(O)CN1C(=O)/C(=C\c2cc(Br)ccc2OCc2ccc(F)cc2)SC1=S	i	i	i	i	70
CC(=O)NC(c1ccc2ccccc2c1)c1ccc2cccnc2c1O (configuration not stated)	nt	i	i	i	i
Cn1cnc(S(=O)(=O)N2C[C@H](O)COC[C@@H]3O[C@H](CC(=O)NCc4cc(F)cc(F)c4)CC[C@H]32)c1	nt	i	nt	nt	nt
Clc1ccccc1CSc1nnc(-c2ccccn2)n1Cc1ccco1	nt	i	i	nt	120
CO[C@H]1CN(C)C(=O)c2cc(NC(=O)C3CCOCC3)ccc2OC[C@@H](C)N(CC2CC2)C[C@@H]1C	nt	i	nt	nt	nt
CCCNC(=O)C[C@@H]1CC[C@H]2[C@@H](COc3ccc(NC(=O)c4ccc(OC)cc4)cc3C(=O)N2C)O1	nt	i	nt	nt	nt
Cc1cc(C(=O)NC2CCCc3c2cnn3-c2ccc(C)c(C)c2)n(C)n1 (configuration not stated)	i	i	i	i	i
CC[C@@H](C)[C@H](NC(=O)Cc1c(C)c2cc3c(C)c(C)oc3c(C)c2oc1=O)C(=O)O	nt	i	-70	i	i
CCC(=O)N(C)C[C@@H]1[C@@H](c2ccc(-c3cccnc3)cc2)[C@H](CO)N1C(C)=O	nt	i	nt	nt	nt
COC(=O)[C@H](CC(C)C)NC(=O)NCCC1=CCCCC1	i	nt	i	i	i
CCc1ccc(NC(=O)c2cc(C)no2)cc1	i	55	i	i	i
Cc1nc(SCc2ccc(C#N)cc2)n[nH]1	nt	i	i	i	i
CCS(=O)(=O)N1Cc2ccccc2CC1C(=O)NCc1cccc(OC)c1 (configuration not stated)	91	nt	i	i	i
Cc1nn(-c2ccccc2)c(N)c1C(O)(CSc1nccn1C)C(F)(F)F (configuration not stated)	nt	nt	-91	i	i
SMILES	MITF act	esBAF inh	HSF1 inh	Wnt bcat act	HSF1 activator
CCCCCc1ccc(-c2ccc(=O)[nH]n2)cc1	i	i	i	i	i
N/C(=N\OC(=O)COc1ccc(Br)cc1Cl)c1ccncc1	130	nt	nt	67	nt
CCc1cc2c(Sc3nc4ccccc4s3)ncnc2s1	i	i	i	nt	98.8
Cc1ccc(/C=C/C(=O)Nc2nc3ccccc3[nH]2)cc1	106.5	nt	i	i	i
CCCN(C)C[C@@H]1OCCCC[C@@H](C)Oc2ccc(NS(=O)(=O)c3cccs3)cc2C(=O)N([C@H](C)CO)C[C@@H]1C	nt	i	nt	nt	nt
Cc1ccc(C(=O)OCC(=O)NCC2CCCO2)c(C)c1 (configuration not stated)	i	nt	i	i	i
CCn1nnnc1SCC(=O)NCc1ccc2c(c1)OCO2	i	i	i	i	i

Screening results from PubChem BioAssay.
